Molecules are shown by their SMILES. For some of these results: Measured potencies and affinities stand elsewhere.

Common to all, as to set-up: scale not given: direction of the effect not stated beside the values
Assay [1] deals with Protein translocase subunit SecA (Escherichia coli (strain K12)) (UniProt P10408). The assay is described as follows: Assay to Identify E. coli SecA ATPase Inhibitors. It is filed as functional. The settings on record: 30 µM.
For assay [2], the target named is T1, Ubiquitin-activating enzyme e1, putative (Leishmania donovani (strain BPK282A1)) (UniProt E9BSI1).
T1 sequence (whole entry): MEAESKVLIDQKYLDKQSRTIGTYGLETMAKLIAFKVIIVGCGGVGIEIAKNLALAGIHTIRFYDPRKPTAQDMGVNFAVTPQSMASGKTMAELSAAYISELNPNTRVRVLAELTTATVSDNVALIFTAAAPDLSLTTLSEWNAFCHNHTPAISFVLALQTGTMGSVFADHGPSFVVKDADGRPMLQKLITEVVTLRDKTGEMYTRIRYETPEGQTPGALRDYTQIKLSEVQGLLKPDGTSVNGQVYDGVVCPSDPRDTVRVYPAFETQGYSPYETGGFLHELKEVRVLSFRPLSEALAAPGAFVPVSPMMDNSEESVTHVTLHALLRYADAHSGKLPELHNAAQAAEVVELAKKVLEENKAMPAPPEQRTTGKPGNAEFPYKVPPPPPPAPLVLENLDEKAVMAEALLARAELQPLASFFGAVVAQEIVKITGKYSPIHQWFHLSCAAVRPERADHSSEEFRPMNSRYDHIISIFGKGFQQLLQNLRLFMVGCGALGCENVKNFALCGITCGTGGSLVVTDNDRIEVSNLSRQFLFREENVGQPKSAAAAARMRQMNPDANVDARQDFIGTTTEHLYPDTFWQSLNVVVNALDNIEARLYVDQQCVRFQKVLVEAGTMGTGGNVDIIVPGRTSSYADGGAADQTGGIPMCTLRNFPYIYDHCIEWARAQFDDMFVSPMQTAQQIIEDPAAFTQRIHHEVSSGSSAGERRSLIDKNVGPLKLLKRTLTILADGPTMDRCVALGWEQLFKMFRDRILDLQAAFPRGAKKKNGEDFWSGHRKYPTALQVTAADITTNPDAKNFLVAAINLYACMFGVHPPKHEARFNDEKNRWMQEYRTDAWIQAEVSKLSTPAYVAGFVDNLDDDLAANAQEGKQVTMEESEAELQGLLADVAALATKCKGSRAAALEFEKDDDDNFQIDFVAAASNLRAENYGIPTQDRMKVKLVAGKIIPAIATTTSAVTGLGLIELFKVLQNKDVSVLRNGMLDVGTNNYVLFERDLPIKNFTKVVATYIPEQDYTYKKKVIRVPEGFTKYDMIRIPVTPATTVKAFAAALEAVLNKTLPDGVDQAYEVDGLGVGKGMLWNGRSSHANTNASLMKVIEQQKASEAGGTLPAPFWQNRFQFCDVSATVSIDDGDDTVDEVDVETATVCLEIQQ
Kind of assay: Leishmania donovani Ubiquitin Activating Enzyme (LdE1). It is filed as functional. The following applies: 30 µM.

The target of assay [3] is AMP-activated protein kinase, AMPK (Homo sapiens) (UniProt P54646+O43741+P54619+Q9UGJ0+Q9Y478+Q13131+Q9UGI9). The assay is described as follows: AMP-dependent Kinase enzyme assay. An in vitro enzyme assay that detects ADP turnover that is directly proportional to AMPK activity. This uses naive AMPK that is activated during the assay with MK-8722. The settings on record: 30 µM. It counts as functional.

For assay [4], the target named is Sialic acid-binding Ig-like lectin 9 (Homo sapiens) (UniProt Q9Y336). The assay is described as follows: Hs-Siglec9 ALPHAscreen SOP 20170721. The following applies: 10 µM. In general terms: Bead proximity is the source of the signal in Alpha formats.
Sialic acid-binding Ig-like lectin 9 (Homo sapiens), sequence (Q9Y336 whole entry): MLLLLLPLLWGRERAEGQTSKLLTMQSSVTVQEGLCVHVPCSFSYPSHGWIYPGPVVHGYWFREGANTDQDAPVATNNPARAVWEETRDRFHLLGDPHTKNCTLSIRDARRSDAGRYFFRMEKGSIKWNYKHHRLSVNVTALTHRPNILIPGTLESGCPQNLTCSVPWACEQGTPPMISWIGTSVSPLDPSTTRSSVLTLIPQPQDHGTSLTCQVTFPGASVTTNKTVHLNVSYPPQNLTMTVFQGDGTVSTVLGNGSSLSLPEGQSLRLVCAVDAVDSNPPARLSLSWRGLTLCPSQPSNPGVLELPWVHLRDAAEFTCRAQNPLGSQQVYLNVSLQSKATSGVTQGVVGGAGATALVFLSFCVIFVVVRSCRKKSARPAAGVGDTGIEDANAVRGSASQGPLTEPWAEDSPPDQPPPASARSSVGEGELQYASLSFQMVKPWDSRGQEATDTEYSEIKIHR
The test system of the next assay is Trypanosoma cruzi. The assay is described as follows: Trypanosoma cruzi phosphomannomutase and mannose-1-phosphate guanylyltransferase assay. It counts as functional. The following applies: 10 µM.
For assay [5], the target named is T2, Arginase-2, mitochondrial (Homo sapiens) (UniProt P78540).
T2 sequence (whole entry): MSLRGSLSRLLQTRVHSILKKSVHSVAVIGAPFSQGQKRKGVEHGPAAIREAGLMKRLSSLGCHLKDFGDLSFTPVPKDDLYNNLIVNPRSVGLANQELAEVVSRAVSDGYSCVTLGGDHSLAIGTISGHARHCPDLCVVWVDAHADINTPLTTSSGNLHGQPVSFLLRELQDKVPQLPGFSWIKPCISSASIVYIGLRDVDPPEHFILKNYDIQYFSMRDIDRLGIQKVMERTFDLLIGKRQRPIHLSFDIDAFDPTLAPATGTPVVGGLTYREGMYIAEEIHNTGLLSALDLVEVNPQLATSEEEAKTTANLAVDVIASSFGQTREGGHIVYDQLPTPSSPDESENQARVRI
Kind of assay: in vitro enzyme assay to detect the production of urea directly proportional to the activity of Arginase II. Further: in the data most compounds retested in dose-response had high values. It counts as functional. The settings on record: 33.3 µM.

In assay [6] the target is T3, Proteasome subunit beta (Trypanosoma cruzi) (UniProt O96673).
T3 sequence (whole entry): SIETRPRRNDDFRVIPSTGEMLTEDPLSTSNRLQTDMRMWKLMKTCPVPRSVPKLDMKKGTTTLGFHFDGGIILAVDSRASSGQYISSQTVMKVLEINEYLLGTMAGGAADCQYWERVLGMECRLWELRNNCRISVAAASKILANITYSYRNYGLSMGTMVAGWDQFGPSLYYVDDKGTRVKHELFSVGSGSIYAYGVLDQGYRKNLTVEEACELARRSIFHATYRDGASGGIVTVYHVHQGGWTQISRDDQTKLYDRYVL
The assay is described as follows: Trypanosoma cruzi proteasome chymotrypsin-like activity (TcProtChymo) assay. Further: in the data most compounds retested in dose-response had high values. The settings on record: 9.37 µM. It counts as functional.

Another assay is filed under the species Homo sapiens. The assay is described as follows: To identify inhibition of the IFN signalling (Jak-Stat) pathway via expression of an eGFP reporter gene under the control of an IFN-stimulated response element (ISRE) containing MxA promoter. The following applies: 30 µM. It counts as functional. (In a reporter assay the amount or activity of a reporter protein is the signal.)

For assay [7], the target named is T4, Tyrosyl-tRNA synthetase, putative (Trypanosoma cruzi (strain CL Brener)) (UniProt Q4DSP6).
T4 sequence (whole entry): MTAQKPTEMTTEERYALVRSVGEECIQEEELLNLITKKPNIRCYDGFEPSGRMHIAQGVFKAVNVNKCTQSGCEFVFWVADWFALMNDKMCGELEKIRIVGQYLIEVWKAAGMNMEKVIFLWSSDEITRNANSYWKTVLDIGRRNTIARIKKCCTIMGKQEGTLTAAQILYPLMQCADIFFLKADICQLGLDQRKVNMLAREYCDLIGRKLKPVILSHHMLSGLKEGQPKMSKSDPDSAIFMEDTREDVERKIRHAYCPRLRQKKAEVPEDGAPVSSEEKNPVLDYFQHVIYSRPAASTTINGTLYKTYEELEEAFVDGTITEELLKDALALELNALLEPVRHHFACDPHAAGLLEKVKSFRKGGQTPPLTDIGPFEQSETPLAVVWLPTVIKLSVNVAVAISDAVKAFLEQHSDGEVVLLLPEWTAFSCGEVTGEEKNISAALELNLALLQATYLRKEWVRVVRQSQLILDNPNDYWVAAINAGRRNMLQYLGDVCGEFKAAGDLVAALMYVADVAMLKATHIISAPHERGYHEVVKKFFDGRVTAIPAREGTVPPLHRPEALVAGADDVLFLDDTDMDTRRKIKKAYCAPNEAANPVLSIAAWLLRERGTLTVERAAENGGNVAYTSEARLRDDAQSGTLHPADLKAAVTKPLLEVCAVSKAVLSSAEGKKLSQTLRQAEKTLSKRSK
Kind of assay: Trypanosoma cruzi tyrosyl tRNA synthetase (TcYRS) _High Tyrosine SOP. Further: in the data most compounds retested in dose-response had high values. It counts as functional. The settings on record: 30 µM.

For assay [8], the target named is T4, Tyrosyl-tRNA synthetase, putative (Trypanosoma cruzi (strain CL Brener)). The assay is described as follows: Trypanosoma cruzi tyrosyl tRNA synthetase (TcYRS) SOP. It is filed as functional. The settings on record: 30 µM.
For assay [9], the target named is Chromo domain-containing protein 1 (Saccharomyces cerevisiae (strain ATCC 204508 / S288c) (Baker's yeast)) (UniProt P32657). Kind of assay: ScCHD-1 Enzyme Inhibition Assay. Further: in the data most compounds retested in dose-response had high values. It counts as functional. The following applies: 30 µM.
Chromo domain-containing protein 1 (Saccharomyces cerevisiae (strain ATCC 204508 / S288c) (Baker's yeast)), sequence (P32657 whole entry, the tested form may be a part): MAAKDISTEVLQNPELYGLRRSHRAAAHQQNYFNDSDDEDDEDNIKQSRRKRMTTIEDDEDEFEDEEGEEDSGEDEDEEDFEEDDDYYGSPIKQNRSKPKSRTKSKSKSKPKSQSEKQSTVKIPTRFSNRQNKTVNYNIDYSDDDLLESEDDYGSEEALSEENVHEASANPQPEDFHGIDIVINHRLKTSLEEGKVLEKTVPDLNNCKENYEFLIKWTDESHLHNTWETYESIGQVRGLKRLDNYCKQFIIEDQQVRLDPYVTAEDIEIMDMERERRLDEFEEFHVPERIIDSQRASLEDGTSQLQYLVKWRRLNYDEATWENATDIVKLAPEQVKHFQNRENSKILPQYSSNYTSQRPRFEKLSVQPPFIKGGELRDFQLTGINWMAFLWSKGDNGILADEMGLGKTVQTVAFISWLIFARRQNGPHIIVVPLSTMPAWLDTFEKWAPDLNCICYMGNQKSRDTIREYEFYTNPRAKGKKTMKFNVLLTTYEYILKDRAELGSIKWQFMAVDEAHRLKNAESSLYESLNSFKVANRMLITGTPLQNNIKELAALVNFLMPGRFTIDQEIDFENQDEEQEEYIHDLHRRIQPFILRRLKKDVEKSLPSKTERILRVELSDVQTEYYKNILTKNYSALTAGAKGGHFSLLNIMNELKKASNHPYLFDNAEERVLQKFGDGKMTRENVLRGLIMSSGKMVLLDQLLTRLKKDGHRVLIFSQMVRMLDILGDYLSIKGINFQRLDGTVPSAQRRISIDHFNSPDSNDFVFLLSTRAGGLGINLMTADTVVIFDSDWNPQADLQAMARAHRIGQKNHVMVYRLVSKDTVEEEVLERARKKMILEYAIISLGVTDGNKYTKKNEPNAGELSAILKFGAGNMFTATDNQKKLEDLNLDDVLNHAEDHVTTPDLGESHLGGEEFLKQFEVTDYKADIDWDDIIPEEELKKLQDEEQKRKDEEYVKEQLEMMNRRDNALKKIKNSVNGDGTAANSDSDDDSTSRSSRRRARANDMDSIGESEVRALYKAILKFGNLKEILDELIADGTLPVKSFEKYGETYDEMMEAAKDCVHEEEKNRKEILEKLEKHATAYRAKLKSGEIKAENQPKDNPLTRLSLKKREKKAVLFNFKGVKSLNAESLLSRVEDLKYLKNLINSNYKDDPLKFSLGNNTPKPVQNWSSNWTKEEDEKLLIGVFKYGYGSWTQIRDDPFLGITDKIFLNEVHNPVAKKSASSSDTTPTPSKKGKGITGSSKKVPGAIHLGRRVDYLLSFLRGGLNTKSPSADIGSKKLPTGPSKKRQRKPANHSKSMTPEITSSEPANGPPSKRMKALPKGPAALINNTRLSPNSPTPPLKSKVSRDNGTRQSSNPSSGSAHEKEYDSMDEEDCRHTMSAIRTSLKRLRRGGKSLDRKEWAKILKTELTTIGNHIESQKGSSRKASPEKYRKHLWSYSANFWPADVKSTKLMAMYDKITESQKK

Protein translocase subunit SecA (Escherichia coli (strain K12)), sequence (P10408 whole entry): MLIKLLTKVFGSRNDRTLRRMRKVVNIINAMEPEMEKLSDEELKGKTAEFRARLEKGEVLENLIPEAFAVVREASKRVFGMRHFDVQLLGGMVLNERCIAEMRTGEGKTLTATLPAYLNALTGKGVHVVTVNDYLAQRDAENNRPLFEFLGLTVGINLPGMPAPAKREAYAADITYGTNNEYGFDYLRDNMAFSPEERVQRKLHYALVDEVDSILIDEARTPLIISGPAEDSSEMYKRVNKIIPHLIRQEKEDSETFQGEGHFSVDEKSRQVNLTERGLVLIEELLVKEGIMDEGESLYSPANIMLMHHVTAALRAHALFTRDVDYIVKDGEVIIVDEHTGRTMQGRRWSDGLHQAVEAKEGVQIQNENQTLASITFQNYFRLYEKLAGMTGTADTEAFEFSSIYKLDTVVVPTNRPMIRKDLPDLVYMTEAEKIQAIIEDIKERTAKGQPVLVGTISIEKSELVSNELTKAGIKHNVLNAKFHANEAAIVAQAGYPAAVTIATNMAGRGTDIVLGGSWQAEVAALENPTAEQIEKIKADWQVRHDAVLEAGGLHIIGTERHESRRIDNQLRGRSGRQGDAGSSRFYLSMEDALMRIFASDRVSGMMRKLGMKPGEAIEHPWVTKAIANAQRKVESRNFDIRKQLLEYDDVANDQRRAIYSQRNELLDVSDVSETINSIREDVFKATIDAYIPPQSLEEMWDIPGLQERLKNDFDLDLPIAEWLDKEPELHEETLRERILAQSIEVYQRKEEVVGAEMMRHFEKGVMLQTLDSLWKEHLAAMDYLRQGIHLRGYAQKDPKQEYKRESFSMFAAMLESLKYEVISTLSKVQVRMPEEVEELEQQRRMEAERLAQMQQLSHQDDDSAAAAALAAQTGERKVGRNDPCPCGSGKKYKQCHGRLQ

As for `Cc1noc(C)c1CNC(=O)N1CCN(Cc2cscn2)CC1`, the Percent Effect is -5.7% in [1]; 15.8% in [2]; -5.03% in assay [3]; 9.82% in assay [4]; 5.45% with Trypanosoma cruzi; 0.766% in assay [5]. Besides, the Percent Effect in assay [6] is 3.51%; in the assay listed under Homo sapiens, -2.83%; in assay [7] it was 6.37%; in [8], 17.1%; in assay [9], -14.9%.
For `CCc1nccn1C1CCCN(C(=O)c2ccc3nncn3c2)C1` (stereo unspecified), the Percent Effect was -5.07% in assay [1]; 7.79% in assay [2]; -4.63% in [3]; 9.34% in assay [4]; 5.06% with Trypanosoma cruzi; -1.78% in [5]. Also, the Percent Effect was 2.03% in assay [6]; 9.22% in the assay filed under Homo sapiens; 6.8% in assay [7]; 19.5% in assay [8]; -7.6% in [9].
Regarding `CC(C)N1CCC(Cc2cnc(-c3cccc(C(=O)O)c3)cn2)C1` (stereo unspecified), the Percent Effect in [1] was -3.78%; in [2] it was 1.35%; in assay [3], 12.1%; in [4] it was 1.95%; in the assay with Trypanosoma cruzi, 1.19%; in assay [5], 1.62%. Besides, the Percent Effect in [6] was -3.59%; in the assay filed under Homo sapiens, 7.71%; in assay [7] it was 0%; in [8] it was 9.09%; in [9], 5.67%.
For the compound `Cc1ccc(CNC(CN2CCN(C)CC2)c2ccccc2)cc1` (stereo unspecified), the Percent Effect was -5.66% in [1]; 8.11% in [2]; -8.66% in assay [3]; -0.353% in assay [4]; -2.05% with Trypanosoma cruzi; -1.74% in assay [5]. Also, the Percent Effect in assay [6] was 7.64%; in the assay filed under Homo sapiens it was 13.4%; in [7], 3.23%; in [8], 8.64%; in assay [9] it was -3.22%.
Consider `CC1=N[C@@]2(CC[C@@H]3CN(CC(=O)N(C)C)C[C@@H]32)C(=O)N1CC(C)C`, for which the Percent Effect is 3.62% in assay [1]; 12% in assay [2]; 42.2% in [3]; 1.63% in assay [4]; -8.25% in the assay on Trypanosoma cruzi; -20.6% in [5]. Moreover, the Percent Effect in assay [6] was 9.43%; in the assay filed under Homo sapiens, 24.2%; in [7], 1.06%; in assay [8], 0%; in assay [9], -8.72%.
With `CCc1cnc(C)nc1NCCN1CCCCCC1`, the Percent Effect in assay [1] is -0.998%; in assay [2] it was 5.2%; in assay [3] it was -1.3%; in assay [4] it was 10.8%; in the assay with Trypanosoma cruzi it was -0.295%; in assay [5], 0%. Moreover, the Percent Effect in assay [6] is 14.3%; in the assay filed under Homo sapiens it was 0.592%; in assay [7] it was 14%; in assay [8], 16.1%; in assay [9] it was -4.71%.
With `O=C(CN1CC(n2cccn2)C1)NCCCc1ccccc1`, the Percent Effect in assay [1] is 0.869%; in assay [2] it was -13.5%; in assay [3], 10.2%; in assay [4], 12.8%; in the assay with Trypanosoma cruzi it was 6.41%; in assay [5], 1.29%. Also, the Percent Effect in [6] is -0.179%; in the assay filed under Homo sapiens, -9.65%; in assay [7], 1.98%; in assay [8] it was 11%; in assay [9] it was 1.45%.
As to `CC(NC(=O)NCCCc1n[nH]c(N)c1C#N)c1cccs1` (stereo unspecified), the Percent Effect in assay [1] is -4.67%; in assay [2], 22.8%; in [3], 38.5%; in assay [4] it was -12.2%; in the assay on Trypanosoma cruzi it was 6.52%; in assay [5], -14.1%. Moreover, the Percent Effect in assay [6] was 16.6%; in the assay listed under Homo sapiens it was 15.9%; in [7], 8.37%; in assay [8], 24.1%; in assay [9] it was -7.24%.
On to `CC(C)n1ccnc1C1CCN(Cc2ccc(Cl)c(F)c2)CC1`, for which the Percent Effect in assay [1] was -4.75%; in [2] it was 5.2%; in assay [3] it was 1.93%; in [4], 15.3%; in the assay on Trypanosoma cruzi, 0.885%; in assay [5], -4.14%. For the same compound, the Percent Effect in assay [6] came to 12.5%; in the assay filed under Homo sapiens, 18.3%; in assay [7], 6.45%; in assay [8] it was 8.64%; in [9], 0.763%.
Consider `CCCS(=O)(=O)N1CCN(c2cc(-n3cnc(C)c3C)nc(C)n2)CC1`, for which the Percent Effect in [1] is -2.71%; in assay [2], 0%; in [3], 2.33%; in [4], -0.358%; in the assay on Trypanosoma cruzi, -3.25%; in assay [5], 9.65%. In addition, the Percent Effect in assay [6] is 3.16%; in the assay filed under Homo sapiens it was -2.89%; in assay [7], 1.07%; in [8], -3.7%; in assay [9], 2.9%.
On to `Cc1cc(C)n(C2CCCN(C(=O)c3cc(C4CC4)on3)C2)n1` (stereo unspecified), for which the Percent Effect was -4.93% in assay [1]; 5.2% in assay [2]; -0.0913% in assay [3]; -0.636% in assay [4]; 4.41% in the assay on Trypanosoma cruzi; -1.05% in assay [5]. Further, the Percent Effect in [6] is 13.8%; in the assay listed under Homo sapiens it was -1.26%; in assay [7], 1.91%; in assay [8], 9.41%; in [9] it was -18.6%.
